Assay results as given in PubChem BioAssay (Tox21).
Results filed as inconclusive are left out. A call without a number means that no potency is given here. Activity calls are given as the source filed them. Calls come from the whole dose curve; as a rule, active = well fitted cell-killing curve with a large enough effect in the repeat runs; inconclusive = weak or mixed curves, or effect the other way; inactive = no such curve, though single readings can be large or run the other way. Non-standard residues stand in square brackets, D forms with d. Residues, ends and D or L forms follow the SMILES beside them. pGlu = O=C1CC[C@@H](C(=O)O)N1

Assay: qHTS assay to identify small molecule antagonists of the thyroid receptor (TR) signaling pathway - cell viability counter screen (AID 743064); note: nearly all actives have a fitted effect of over 50% in size
Details: GH3.TRE-Luc viability, CellTiter-Fluor, 24 h; series mostly up to 70.3 µM
From the text: National Center for Advancing Translational Sciences [NCATS]
NIH Chemical Genomics Center [NCGC]
U.S. Environmental Protection Agency [EPA]
National Institutes of Environmental Health Sciences [NIEHS]
National Toxicology Program [NTP]
U.S. Food and Drug Administration [FDA]
Thyroid receptor (TR), a nuclear hormone receptor, plays an important role in development, proliferation, differentiation, metabolism, brain function, and cardiovascular system. […] To profile the Tox21 10K compound library in TR signaling, a cell-based GH3-TRE-Luc assay (GH3.TRE-Luc cell line, developed by the laboratory of Dr. Albertinka J. Murk, Wageningen University) was used to measure the inhibition of TR. GH3 (rat pituitary tumor) cells stably expressing a TR activity sensor consisting of two TR response elements and a luciferase reporter gene. The cytotoxicity of the Tox21 compound library against the GH3.TRE-Luc cell line was tested in parallel by measuring the cell viability using CellTiter-Fluor assay (Promega, Madison, WI) in the same wells.
Tox21 Assay Protocol Summary:
GH3.TRE-Luc cells were dispensed at 1500 cells/4 uL/well into 1536-well white solid bottom plates using a Multidrop Combi dispenser (Thermo Fisher Scientific Inc., Waltham, MA). After the assay plates were incubated at 37 C for 4 hours, 23 nL of library compound or DMSO controls was transferred to the assay plates by a pintool station (Kalypsys, San Diego, CA), followed by addition of 1 ul of T3 (1 nM, final concentration in the wells) to stimulate TR transactivation. The assay plates were incubated at 37 C for 23.5 h, and then 1 uL of CellTiter-Fluor reagent (Promega, Madision, WI) of measuring cytotoxicity was added to each well using a Bioraptr Flying Reagent Dispenser (FRD) workstation (Beckman Coulter, Indianapolis, IN, USA). The plates were incubated at 37C and 5% CO2 for additional 30 min, and fluorescence intensity was measured by a ViewLux plate reader (PerkinElmer, Shelton, CT).
Potency is the fitted concentration of half-maximal effect.

Row | SMILES | Potency
1 | CN[C@@H]1CCc2[nH]c3ccc(C(N)=O)cc3c2C1 | inactive
2 | O=P(O)(O)OC[C@H](O)CO | inactive
3 | CC1=C(/C=C/C(C)=C/C=C/C(C)=C/C=C/C=C(C)/C=C/C=C(C)/C=C/C2=C(C)C(=O)CCC2(C)C)C(C)(C)CCC1=O | inactive
4 | COc1ccc(CNCC(O)COc2ccc3[nH]c(=O)ccc3c2)cc1OC (stereo not given) | inactive
5 | CC(C(=O)O)c1ccc(C2CCCCC2)c2ccccc12 (stereo not given) | inactive
6 | CC(C)(C)CC(=O)OCC(=O)[C@@]12OC(C)(C)O[C@@H]1C[C@H]1[C@@H]3CCC4=CC(=O)C=C[C@]4(C)[C@@]3(F)[C@@H](O)C[C@@]12C | inactive
7 | CCCN(CC)C(CC)C(=O)Nc1c(C)cccc1C (stereo not given) | inactive
8 | CN1CCC(CN2c3ccccc3Sc3ccccc32)C1 (stereo not given) | 10.6 µM (active)
9 | Cc1ccc(/C(=C\CN2CCCC2)c2cccc(/C=C/C(=O)O)n2)cc1 | inactive
10 | CCCOc1ccc2nc(NC(=O)OC)sc2c1 | 10.6 µM (active)
11 | C=CCSSSCC=C | inactive
12 | CNCC(O)c1ccc(OC(=O)C(C)(C)C)c(OC(=O)C(C)(C)C)c1 (stereo not given) | 12.7 µM (active)
13 | NC(Cc1ccccc1)C(=O)O (stereo not given) | inactive
14 | OC1OC[C@@H](O)[C@H](O)[C@@H]1O (stereo not given in full) | inactive
15 | O=C(c1cc2ccccc2o1)N1CCN(Cc2ccccc2)CC1 | inactive
16 | CCCCCC(O)/C=C/C=O (stereo not given) | inactive
17 | CC(CN1c2ccccc2Sc2ccc(S(=O)(=O)N(C)C)cc21)N(C)C (stereo not given) | 11.9 µM (active)
18 | O.O=C([O-])CC([S-])C(=O)[O-].[Au+].[Na+].[Na+] (stereo not given) | inactive
19 | [O]=[Bi][O][Bi]=[O] | inactive
20 | NC(=O)Oc1ccc(Cc2ccccc2)cc1 | inactive

Row | SMILES | Potency
21 | Cc1onc(-c2ccccc2)c1C(=O)N[C@@H]1C(=O)N2[C@@H]1SC(C)(C)[C@@H]2C(=O)O | inactive
22 | CC(=O)N[C@@H]1C(O[C@H]2O[C@H](C(=O)O)C(O)[C@H](O)[C@H]2O)[C@H](O)[C@@H](CO)O[C@H]1O[C@@H]1C(C(=O)O)O[C@@H](O[C@H]2[C@H](O)[C@@H](CO)OC(O)[C@@H]2NC(C)=O)[C@H](O)[C@H]1O (stereo not given in full) | inactive
23 | COc1c(O[C@@H]2O[C@H](CO)[C@@H](O)[C@H](O)[C@H]2O)cc2c(c1OC)-c1ccc(SC)c(=O)cc1[C@@H](NC(C)=O)CC2 | inactive
24 | CC(=O)O[C@H]1C[C@@]2(C)[C@@H](C[C@@H](O)[C@H]3[C@@]4(C)CC[C@@H](O)[C@@H](C)[C@@H]4CC[C@@]32C)/C1=C(\CCC=C(C)C)C(=O)O | inactive
25 | CC(C)(S)[C@@H](N)C(=O)O | inactive
26 | O=S(O)CNc1ccc(S(=O)(=O)c2ccc(NCS(=O)O)cc2)cc1 | inactive
27 | COC(=O)CC[C@H](N)C(=O)O | inactive
28 | Cn1nnnc1SCC1=C(C(=O)O)N2C(=O)[C@@H](NC(=O)[C@H](O)c3ccccc3)[C@H]2SC1 | inactive
29 | CCc1ccc(S(=O)(=O)O)cc1 | inactive
30 | CCCC(=O)O[C@]1(C(=O)COC(C)=O)CC[C@H]2[C@@H]3C[C@H](F)C4=CC(=O)C=C[C@]4(C)[C@@]3(F)[C@@H](O)C[C@@]21C | inactive
31 | CCC(=O)OCC(=O)[C@@]1(OC(=O)CC)[C@H](C)C[C@H]2[C@H]3[C@H]([C@@H](O)C[C@@]21C)[C@@]1(C)C=CC(=O)C=C1C[C@H]3Cl | inactive
32 | C=C1C(=C/C=C2\CCC[C@]3(C)[C@@H]([C@H](C)/C=C/[C@H](C)C(C)C)CC[C@@H]23)C[C@@H](O)C[C@@H]1O | 29.8 µM (active)
33 | NC(=O)OCC(O)COc1ccc(Cl)cc1 (stereo not given) | inactive
34 | CC[C@H](C)[C@H](NC(=O)[C@H](Cc1ccccc1)NC(=O)[C@H](C)NC(=O)[C@H](CC(=O)O)NC(=O)[C@H](CCCCN)NC(=O)[C@H](CO)NC(=O)[C@@H]1CCCN1C(=O)[C@@H]1CCC(=O)N1)C(=O)NCC(=O)N[C@@H](CC(C)C)C(=O)N[C@@H](CCSC)C(N)=O ([pGlu]PSKDAFIGLM-NH2) | inactive
35 | CC(=O)Oc1c(C)cc(OCC(O)CNC(C)C)c(C)c1C (stereo not given) | inactive
36 | CCC[C@@]1(CCc2ccccc2)CC(O)=C([C@H](CC)c2cccc(NS(=O)(=O)c3ccc(C(F)(F)F)cn3)c2)C(=O)O1 | inactive
37 | Cc1ncc(C[n+]2csc(CCOP(=O)(O)OP(=O)(O)O)c2C)c(N)n1 | inactive
38 | CCN(CC)CCOC(=O)c1cccnc1 | inactive
39 | CCCCCCCCCCCCCCCCCC(=O)OC[C@@H](O)[C@H]1OC[C@H](O)[C@H]1O | inactive
40 | CO[C@@H]1[C@@H](O[C@@H]2O[C@H](C)[C@@H](O[C@H]3C[C@@](C)(O)[C@@H](OC(=O)CC(C)C)[C@H](C)O3)[C@H](N(C)C)[C@H]2O)[C@@H](CC=O)C[C@@H](C)C(=O)/C=C/C2OC2C[C@@H](C)OC(=O)C[C@H]1OC(C)=O (stereo not given in full) | 29.8 µM (active)
